Source: PubChem BioAssay
In the library only some 0.9% were active in any assay of this set; here they are far more common.
GCN5L2 inh: blocks human GCN5L2 histone acetyltransferase | GCN5L2 HAT assay, ThioGlo1 CoA-SH fluorescence | Potency, µM (titrated, usually from 58.9 µM), inactives show at the top dose activity change, negative = inhibition, hits mostly inhibitors | 390,000 compounds, 0.21% hits
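Enzyme at 20nM final was mixed with library compounds for 15 min at room temperature. Peptide H3(1-25) at 75uM, acetyl-CoA at 70uM and ThioGlo1 at 50uM were then added. Plates were read immediately and after 20 min (Ex340nm/Em540nm).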
RECQ1 inh: RECQ1 (human) helicase inhibition; RECQ1 DNA unwinding, red fluorescence kinetic read; 240,000 compounds, 0.54% hits; Potency, µM (titrated, usually from 57.3 µM), without a hit: at the highest dose activity, negative = inhibition, actives largely listed as inhibitors; P46063;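 further: plate controls were vehicle for no effect and no enzyme for full effect; nearly all actives have a fitted effect of over 30% in size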
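50 nM RECQ1T1 preincubated 15 min with compound in Tris pH 8.0 buffer with MgCl2, DTT, Tween-20 and 2.5 ug/ml poly(dI-dC); started with 200 nM TAMRA/BHQ-2 forked duplex and 2 mM ATP. Unwinding read as fluorescence (525/598 nm), two reads 2 h apart.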
TDP1 block: TDP1 (human) enzyme inhibition; Q9NUW8; recombinant TDP1, AlphaScreen DNA substrate cleavage; Potency, µM (doses to about 130 µM), without a hit: at the highest dose activity change, negative = inhibition, actives largely listed as inhibitors; 350,000 compounds, 0.28% hits; AID 485290; further: nearly all actives have a fitted effect of over 40% in size
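E. coli-derived human Tdp1, 1 nM final. Cpd preinc 15 min RT; substrate 15 nM final, 5 min RT; AS bead mix 10 ug/ml final, 10 min RT. Signal loss = tyrosine-FITC cleavage. No-enzyme wells = max signal.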
APEX1 inh: APE1 (human) endonuclease inhibition; recombinant APE1, TAMRA/BHQ-2 abasic DNA cleavage fluorescence; Potency, µM (titrated, usually from 65.8 µM), inactives show at the highest dose activity change, negative = inhibition, actives largely listed as inhibitors; 350,000 compounds, 0.35% hits; AID 2517;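 further: plate controls were vehicle for no effect and reference inhibitor for full effect; nearly all actives have a fitted effect of over 55% in size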
Target sequence (P27695 whole entry, looked up): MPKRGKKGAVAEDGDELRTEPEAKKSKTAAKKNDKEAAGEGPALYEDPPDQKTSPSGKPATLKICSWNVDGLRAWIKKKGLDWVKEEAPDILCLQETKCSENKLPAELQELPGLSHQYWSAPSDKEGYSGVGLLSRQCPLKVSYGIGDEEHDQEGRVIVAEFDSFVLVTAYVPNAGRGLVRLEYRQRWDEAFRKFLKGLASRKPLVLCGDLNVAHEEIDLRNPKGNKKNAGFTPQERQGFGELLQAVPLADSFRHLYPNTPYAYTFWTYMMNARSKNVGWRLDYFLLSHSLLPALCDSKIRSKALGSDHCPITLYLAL
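Activity was derived from the fluorescence gain between first and third kinetic reads (60 s intervals, ex 525/em 598 nm) after 50 nM THF-abasic TAMRA/BHQ-2 duplex was added to 0.75 nM APE1 preincubated 15 min with compound.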
BLM inh: inhibitors of human Bloom syndrome helicase BLM; P54132; recombinant BLM DNA unwinding, fluorescence dequenching; 350,000 compounds, 0.2% hits; Potency, µM (top dose mostly 56.1 µM), without a hit: at the top dose activity change, negative = inhibition, hits mostly inhibitors;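 further: plate controls were vehicle for no effect and no enzyme for full effect; nearly all actives have a fitted effect of over 35% in size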
Lamin A splicing: LMNA splicing modulation | HeLa LMNA splicing GFP/RFP minigene ratio, 48 h | Potency, µM (titrated, usually from 46.1 µM), for inactives: top-dose ratio change, negative = inhibition, most hits filed as inhibitors | 200,000 compounds, 0.01% hits | AID 1487; active means well fitted inhibition curve with a large enough effect in the signal ratio, with a control signal flat, not every such curve was filed as active; inconclusive means small, poorly fitted or top-dose-only effect, or effect the other way, or a change in a side signal; the % refers to the signal ratio
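S3 HeLa cells stably expressing lamin A-EGFP splicing minigene plus DsRed2, 600 cells/well, 48 h compound exposure at 37C. Laser-scanning cytometry; analysed as GFP (500-530 nm)/RFP (575-640 nm) total intensity ratio; 0.5% DMSO vehicle.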
* marks the source's active call; other numbers are inactive results; i = inactive; u = inconclusive; x = no result shown; ! = a repeat was not active; [ ] = another dose, or the depositor's remark. Unless noted, the call rests on the fitted dose curve; in most records, active means well fitted curve in the direction sought with a large enough effect; inconclusive means small, poorly fitted or top-dose-only effect, or another doubt; inactive means no such curve, though single readings can be large; an effect the other way counts as inactive or inconclusive. Unless noted, on the % scale 0 is the no-effect control and ±100 the full control effect; potency means the concentration at half of the fitted maximal effect.

SMILES	GCN5L2 inh	RECQ1 inh	TDP1 block	APEX1 inh	BLM inh	Lamin A splicing
COc1ccc(C(=O)O)cc1COc1ccc(NC(C)=O)cc1	x	x	-7%	x	x	x
COc1cccc(C2=Nn3c(nnc3-c3cc(OC)cc(OC)c3)SC2)c1	x	-10%	7%	-6%	-10%	x
CN1C(=O)CC2(C=CC(=O)C=C2OC(=O)c2ccccc2)c2ccccc21 (configuration not stated)	x	-2%	4%	-8%	-1%	x
COc1ccc(C2=CC(=O)C=CC2=O)cc1	13µM*	2%	6%	-4%	-10%	u
CCOc1ccc(S(=O)(=O)Nc2cc(SCC(=O)O)c(O)c3ccccc23)cc1	19%	x	x	9%	u	x
COc1cccc(C2C(C(=O)Nc3ccccc3OC)=C(C)Nc3nc(-c4ccco4)nn32)c1 (configuration not stated)	-10%	x	x	x	-9%	x
Cc1ccc(OCC(=O)c2cc(C)c(C)cc2C)c([N+](=O)[O-])n1	-17%	i	-5%	u	-18%	5%
O=[N+]([O-])c1cccc2c(S(=O)(=O)N3CCOCC3)cccc12	u	x	20µM*	11µM*	-8%	x
CCCCN(C(=O)c1cccc(-n2cccc2)c1)c1c(N)n(CCC)c(=O)[nH]c1=O	-24%	x	50µM*	-89%	x	x
O=C(O)c1cccc(-c2ccc(/C=C3/SC(=Nc4ccccc4)N(Cc4cccnc4)C3=O)o2)c1	-9%	x	x	7.5µM*	-17%	x
COc1cc(NS(=O)(=O)c2ccc(C)cc2)c2ncccc2c1	-7%	-2%	7%	1%	-3%	u
O=C(c1ccc(=O)oc1)N1CCOCC1	-8%	-10%	x	14µM*	49%	5%
Cn1nnnc1Sc1ncnc2scc(-c3ccccc3C(F)(F)F)c12	u	x	8.9µM*	28%	x	x
CCCN(C(=O)c1cccc(-n2cccc2)c1)c1c(N)n(Cc2ccccc2)c(=O)[nH]c1=O	-24%	x	45µM*	6.7µM*	x	x
CC(C)c1ccc(OCC(=O)NCC(c2ccc(Cl)cc2)N2CCOCC2)cc1 (configuration not stated)	-8%	x	1%	x	-8%	1%[46 µM]
CN=c1scc(-c2ccccc2F)n1/N=C/c1ccc(O)c(O)c1O	u	7.9µM*	10%	10µM*	u	-2%[9.22 µM]
O=C1OC(c2ccc3c(c2)OCO3)=N/C1=C\c1ccc(C(=O)O)cc1	-5%	x	x	4.2µM*	1%	x
CC(=O)NC(CCC(=O)O)C(=O)O (configuration not stated)	-8%	-7%	-7%	10%	-5%	x
C=C1N[C@]2(C(=O)COC(C)=O)[C@@H](C[C@H]3[C@@H]4CCC5=CC(=O)C=C[C@]5(C)[C@H]4[C@@H](O)C[C@@]32C)O1	0%	x	x	x	3%	x
COc1ccccc1Nc1n[nH]c(=S)s1	6.3µM*	u	8%	14%	0%	5%[46 µM]
Cc1noc(C)c1-c1ccc2ncnc(N3CCN(C)CC3)c2c1	-18%	-7%	x	u	4%	7.1µM*
Cc1ncc(CO)c(/C=N/NC(=O)c2ccc(Br)cc2)c1O	-20%	3%	5%	2%	8%	u
Cc1ccccc1/C=N/NC(=O)Cc1ccc(Cl)cc1	-1%	-8%	5%	-3%	0%	x
CC1=C(CCC(=O)O)c2cc3nc(cc4[nH]c(cc5[nH]c(cc1n2)c(C)c5C(C)O)c(C)c4C(C)O)C(C)=C3CCC(=O)O (configuration not stated)	1%	-24%	16µM*	u	-8%	8%
CCN(C(=O)COC(=O)c1cc2c(s1)CCCCC2)C1CCS(=O)(=O)C1 (configuration not stated)	-17%	x	4%	33%	-2%	x
SMILES	GCN5L2 inh	RECQ1 inh	TDP1 block	APEX1 inh	BLM inh	Lamin A splicing
O=C(O)CSc1cc(NS(=O)(=O)c2cccc([N+](=O)[O-])c2)c2ccccc2c1O	41%	-15%	10%	-5%	18µM*	x
COc1cccc(/C=N/Nc2ccc(C(=O)O)cc2)c1O	-10%	i	-7%	-6%	-4%	13%[46 µM]
CC1=C(/C=C/C(C)=C/C=C/C(C)=C\CO)C(C)(C)CCC1	18%	i	9%	8%	x	x
CN[C@@H]1[C@H](O[C@@H]2O[C@H](C)[C@@](O)(CO)[C@H]2O[C@H]2[C@H](O)[C@H](O)[C@H](N=C(N)N)[C@@H](O)[C@@H]2N=C(N)N)O[C@@H](CO)[C@H](O)[C@H]1O	-5%	i	17%	1%	0%	x
COc1cc(/C=C2/SC(=S)N(CC(=O)O)C2=O)ccc1OCC(=O)Nc1ccc(C)c(C)c1	-25%	x	13µM*	4.7µM*	u	x
CCCN(c1ccc(OCC)cc1)S(=O)(=O)c1ccc2c(c1)CCN2C(=O)CCC(=O)O	-13%	-8%	3%	-2%	-2%	1%[0.0737 µM]
O=C(COC(=O)CCC1CCCC1)Nc1ccccc1Br	-7%	x	79µM*	45%	x	x
CC(C)(C)n1ncc2c(=O)n(Cc3cccc(-c4ccccc4)c3)cnc21	x	x	x	-4%	x	x
Cc1ccc(-c2ccc(CCC(=O)O)o2)cc1	-24%	-7%	2%	3%	1%	12%
COc1ccc(-c2cc(C(=O)NCc3ccco3)c3ccccc3n2)c(OC)c1	-7%	x	8.9µM*	0%	-9%	x
CCOC(=O)c1sc(NC(=O)C2C3C=CC(C3)C2C(=O)O)nc1C (configuration not stated)	-7%	0%	79µM*	u	-3%	12%
COc1cc(/C=C2\SC(=S)N(Nc3ncc(C(F)(F)F)cc3Cl)C2=O)ccc1O	-1%	28µM*	9%	u	-20%	24%
COc1cc(OC)cc(C(=O)NCC(=O)OCC(=O)/C=C2/N(C)c3ccccc3C2(C)C)c1	-12%	-26%	9%	-8%	-25%	x
CCOc1ccc(C(=O)N2CCN(Cc3cc(=O)n4nc(-c5ccccc5Cl)sc4n3)CC2)cc1	-1%	x	5%	x	2%	u
CC(C)(C)OC(=O)NS(=O)(=O)Nc1ccccc1Br	x	12%	0%	2%	2%	x
CCCC(NC(=O)Cc1c(C)c2cc3c(C)c(C)oc3c(C)c2oc1=O)C(=O)N[C@@H](Cc1ccccc1)C(=O)O (some centres not stated)	u	x	x	21µM*	-11%	x
Cc1ccc(C)c(S(=O)(=O)Nc2ccc3oc(C)c(C(=O)O)c3c2)c1	-20%	x	x	13µM*	-5%	x
CCNc1ncc2ncc(=O)n(Cc3ccc(F)cc3)c2n1	-25%	-3%	x	-1%	2%	u
N[C@@H](CSS(=O)(=O)O)C(=O)O	35µM*!	-6%	40µM*!	u	-4%	x
CN1C(=CC=C2C=C(I)C(=O)C(I)=C2)C(C)(C)c2ccccc21	-10%	0.63µM*	10%	-1%	28µM*	x
O=C(O)CN1C(=O)/C(=C\c2ccc(OC(=O)c3ccco3)cc2)SC1=S	-9%	x	-14%	6%[12.4 µM]	1%	x
